± gives the standard deviation of the averaged measurements. Of roughly 5,400 targets only a part is listed; those with the largest changes were picked by preference.
Compound: Nc1nc2c(ncn2[C@@H]2O[C@H](COP(=O)(O)OP(=O)(O)OP(=O)(O)O)[C@@H](O)[C@H]2O)c(=O)[nH]1 [guanosine triphosphate]
Assay: NP40-soluble protein abundance relative to vehicle (solubility fold change) (ratio); higher = more soluble protein in presence of GTP
Outline: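 Values are fold changes against the detergent-processed vehicle, based on vsn-normalised intensities. Jurkat crude lysate was treated at eight concentrations from 0.1 to 10 mM (10 min at room temperature, then 3 min at 37 °C), solubilised with 0.8% NP40 and benzonase, ultracentrifuged and analysed by TMT-labelled LC-MS/MS over three independent experiments.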

Chain of UniProt Q9P0P0 (Q9P0P0 whole entry): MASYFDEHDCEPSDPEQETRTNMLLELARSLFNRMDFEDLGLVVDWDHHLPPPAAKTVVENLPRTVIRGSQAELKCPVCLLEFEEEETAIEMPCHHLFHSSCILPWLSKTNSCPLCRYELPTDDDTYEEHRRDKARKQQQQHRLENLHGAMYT
Chain of UniProt Q96LT9 (Q96LT9 whole entry): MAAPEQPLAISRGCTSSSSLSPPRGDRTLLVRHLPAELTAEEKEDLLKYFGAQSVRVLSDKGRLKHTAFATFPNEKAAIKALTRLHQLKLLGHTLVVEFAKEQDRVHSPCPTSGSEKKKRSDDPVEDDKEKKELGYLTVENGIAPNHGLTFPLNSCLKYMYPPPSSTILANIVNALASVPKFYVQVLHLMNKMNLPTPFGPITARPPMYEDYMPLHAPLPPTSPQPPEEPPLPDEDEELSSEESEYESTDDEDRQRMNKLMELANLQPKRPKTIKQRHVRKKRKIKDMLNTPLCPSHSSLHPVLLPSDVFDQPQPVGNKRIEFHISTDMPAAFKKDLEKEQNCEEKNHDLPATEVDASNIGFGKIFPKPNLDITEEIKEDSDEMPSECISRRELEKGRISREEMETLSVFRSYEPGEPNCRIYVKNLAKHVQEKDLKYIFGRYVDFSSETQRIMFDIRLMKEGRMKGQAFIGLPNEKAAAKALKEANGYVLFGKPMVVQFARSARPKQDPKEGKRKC
Chain of UniProt Q9H0D6 (Q9H0D6 whole entry): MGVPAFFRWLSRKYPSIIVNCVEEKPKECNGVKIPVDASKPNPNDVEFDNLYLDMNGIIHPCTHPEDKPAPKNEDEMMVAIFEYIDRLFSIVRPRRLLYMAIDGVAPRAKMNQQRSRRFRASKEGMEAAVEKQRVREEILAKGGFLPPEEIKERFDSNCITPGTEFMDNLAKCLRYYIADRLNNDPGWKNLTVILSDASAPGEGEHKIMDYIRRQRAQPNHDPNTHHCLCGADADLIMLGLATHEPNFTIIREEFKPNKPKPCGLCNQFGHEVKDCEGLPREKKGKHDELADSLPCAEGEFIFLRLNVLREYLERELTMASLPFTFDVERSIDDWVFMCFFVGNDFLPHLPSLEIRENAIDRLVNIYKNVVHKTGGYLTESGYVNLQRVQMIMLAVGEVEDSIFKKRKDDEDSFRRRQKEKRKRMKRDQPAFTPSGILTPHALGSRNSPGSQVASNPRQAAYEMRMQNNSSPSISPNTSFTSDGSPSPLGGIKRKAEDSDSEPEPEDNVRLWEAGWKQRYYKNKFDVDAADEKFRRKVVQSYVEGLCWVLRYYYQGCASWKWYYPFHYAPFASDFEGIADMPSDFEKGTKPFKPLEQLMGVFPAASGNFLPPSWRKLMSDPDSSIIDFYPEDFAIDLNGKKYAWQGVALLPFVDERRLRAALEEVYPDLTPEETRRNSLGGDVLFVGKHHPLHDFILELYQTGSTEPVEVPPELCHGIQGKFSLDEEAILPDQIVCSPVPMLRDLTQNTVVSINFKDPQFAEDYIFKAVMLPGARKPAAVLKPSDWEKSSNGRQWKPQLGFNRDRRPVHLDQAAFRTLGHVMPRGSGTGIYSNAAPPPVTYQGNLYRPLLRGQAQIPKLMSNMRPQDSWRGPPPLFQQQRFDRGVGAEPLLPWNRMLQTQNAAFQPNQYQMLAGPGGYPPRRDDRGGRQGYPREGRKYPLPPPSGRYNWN
Chain of UniProt Q96FJ2 (Q96FJ2 whole entry): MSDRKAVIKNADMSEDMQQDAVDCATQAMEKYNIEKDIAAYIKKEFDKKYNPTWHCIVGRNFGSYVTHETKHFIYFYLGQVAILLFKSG
Chain of UniProt Q99707 (Q99707 whole entry): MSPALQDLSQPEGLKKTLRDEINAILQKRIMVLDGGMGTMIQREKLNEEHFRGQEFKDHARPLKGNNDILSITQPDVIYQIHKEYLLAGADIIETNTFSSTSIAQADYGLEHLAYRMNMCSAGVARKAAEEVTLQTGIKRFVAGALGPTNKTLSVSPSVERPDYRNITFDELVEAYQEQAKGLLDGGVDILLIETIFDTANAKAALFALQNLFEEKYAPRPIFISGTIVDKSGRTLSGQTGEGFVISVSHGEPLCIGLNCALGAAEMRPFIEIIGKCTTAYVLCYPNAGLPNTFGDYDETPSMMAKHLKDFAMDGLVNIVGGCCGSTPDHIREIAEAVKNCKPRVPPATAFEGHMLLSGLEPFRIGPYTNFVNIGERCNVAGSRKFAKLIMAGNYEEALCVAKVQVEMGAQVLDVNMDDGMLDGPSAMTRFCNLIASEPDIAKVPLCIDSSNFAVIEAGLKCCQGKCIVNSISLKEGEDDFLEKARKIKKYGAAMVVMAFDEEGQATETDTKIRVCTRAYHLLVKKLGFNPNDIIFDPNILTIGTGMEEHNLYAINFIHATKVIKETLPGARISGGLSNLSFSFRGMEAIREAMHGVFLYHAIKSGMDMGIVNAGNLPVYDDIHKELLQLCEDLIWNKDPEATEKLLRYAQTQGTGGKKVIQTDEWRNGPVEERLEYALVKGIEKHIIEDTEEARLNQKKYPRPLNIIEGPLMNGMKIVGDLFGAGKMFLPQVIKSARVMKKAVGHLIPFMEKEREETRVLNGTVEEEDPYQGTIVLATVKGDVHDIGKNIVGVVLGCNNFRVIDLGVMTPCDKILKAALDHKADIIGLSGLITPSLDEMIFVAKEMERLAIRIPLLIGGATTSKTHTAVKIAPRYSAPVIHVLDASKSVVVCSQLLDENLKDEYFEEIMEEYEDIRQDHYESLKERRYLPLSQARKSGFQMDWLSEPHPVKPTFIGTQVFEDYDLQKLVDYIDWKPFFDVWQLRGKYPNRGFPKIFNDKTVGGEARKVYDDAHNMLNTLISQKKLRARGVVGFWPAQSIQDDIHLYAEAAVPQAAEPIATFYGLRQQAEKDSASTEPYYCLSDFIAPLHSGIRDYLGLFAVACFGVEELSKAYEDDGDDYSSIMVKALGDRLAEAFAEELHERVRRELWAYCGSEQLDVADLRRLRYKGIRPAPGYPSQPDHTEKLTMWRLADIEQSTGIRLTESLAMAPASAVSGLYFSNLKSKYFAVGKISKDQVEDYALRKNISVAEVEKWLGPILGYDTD
Chain of UniProt Q9P287 (Q9P287 whole entry): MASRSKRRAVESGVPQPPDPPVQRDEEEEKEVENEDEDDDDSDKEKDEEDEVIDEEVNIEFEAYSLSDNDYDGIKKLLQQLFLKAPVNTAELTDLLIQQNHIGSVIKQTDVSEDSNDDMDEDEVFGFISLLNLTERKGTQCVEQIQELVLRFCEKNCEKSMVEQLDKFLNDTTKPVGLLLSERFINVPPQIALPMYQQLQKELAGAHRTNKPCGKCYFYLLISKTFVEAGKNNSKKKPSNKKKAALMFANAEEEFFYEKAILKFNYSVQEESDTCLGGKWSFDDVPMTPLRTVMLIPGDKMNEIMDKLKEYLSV
Chain of UniProt Q969H8 (Q969H8 whole entry): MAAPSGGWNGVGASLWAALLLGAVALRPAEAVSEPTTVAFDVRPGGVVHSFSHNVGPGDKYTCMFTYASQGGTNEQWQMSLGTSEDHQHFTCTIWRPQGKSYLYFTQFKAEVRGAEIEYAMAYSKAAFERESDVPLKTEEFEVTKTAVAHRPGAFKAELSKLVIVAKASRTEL
Chain of UniProt Q92833 (Q92833 whole entry): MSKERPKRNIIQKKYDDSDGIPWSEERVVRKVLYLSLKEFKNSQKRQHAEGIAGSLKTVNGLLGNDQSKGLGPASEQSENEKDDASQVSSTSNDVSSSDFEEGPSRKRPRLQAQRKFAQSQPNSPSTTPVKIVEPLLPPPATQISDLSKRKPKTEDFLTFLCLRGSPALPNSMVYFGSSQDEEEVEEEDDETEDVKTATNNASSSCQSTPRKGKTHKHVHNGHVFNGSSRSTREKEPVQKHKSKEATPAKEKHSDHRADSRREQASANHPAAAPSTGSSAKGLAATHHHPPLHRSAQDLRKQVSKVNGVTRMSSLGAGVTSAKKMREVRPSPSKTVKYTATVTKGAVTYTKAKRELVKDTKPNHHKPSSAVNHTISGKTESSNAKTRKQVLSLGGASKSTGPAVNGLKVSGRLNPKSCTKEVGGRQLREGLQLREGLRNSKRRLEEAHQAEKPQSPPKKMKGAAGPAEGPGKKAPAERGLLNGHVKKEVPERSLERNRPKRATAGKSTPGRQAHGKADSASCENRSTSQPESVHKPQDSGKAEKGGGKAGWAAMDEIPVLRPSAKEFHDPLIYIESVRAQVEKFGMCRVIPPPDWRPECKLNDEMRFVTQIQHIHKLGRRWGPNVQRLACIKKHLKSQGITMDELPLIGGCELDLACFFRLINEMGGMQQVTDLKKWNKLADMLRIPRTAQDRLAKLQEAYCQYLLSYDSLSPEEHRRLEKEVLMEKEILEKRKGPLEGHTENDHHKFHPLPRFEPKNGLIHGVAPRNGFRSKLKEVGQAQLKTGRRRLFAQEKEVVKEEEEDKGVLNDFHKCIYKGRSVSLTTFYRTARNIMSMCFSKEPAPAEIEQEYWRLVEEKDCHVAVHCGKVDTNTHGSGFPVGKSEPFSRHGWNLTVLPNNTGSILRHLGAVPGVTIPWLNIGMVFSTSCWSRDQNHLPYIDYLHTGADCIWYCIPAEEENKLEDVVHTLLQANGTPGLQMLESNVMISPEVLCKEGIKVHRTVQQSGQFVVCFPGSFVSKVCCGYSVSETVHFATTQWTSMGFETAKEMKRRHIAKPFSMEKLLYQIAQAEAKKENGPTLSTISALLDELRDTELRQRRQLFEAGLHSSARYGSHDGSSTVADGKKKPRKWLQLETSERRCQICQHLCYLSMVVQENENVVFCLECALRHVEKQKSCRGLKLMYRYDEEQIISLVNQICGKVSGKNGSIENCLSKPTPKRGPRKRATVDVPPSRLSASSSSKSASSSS
Chain of UniProt Q9NX24 (Q9NX24 whole entry): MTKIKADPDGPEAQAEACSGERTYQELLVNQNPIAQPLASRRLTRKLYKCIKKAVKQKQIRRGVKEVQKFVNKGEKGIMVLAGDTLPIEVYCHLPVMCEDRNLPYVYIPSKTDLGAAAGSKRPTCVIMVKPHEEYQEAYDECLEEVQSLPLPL
Chain of UniProt Q9BWJ5 (Q9BWJ5 whole entry): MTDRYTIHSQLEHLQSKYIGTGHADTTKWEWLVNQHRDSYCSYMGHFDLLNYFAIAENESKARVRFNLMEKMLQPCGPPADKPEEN

Target	NP40-soluble protein abundance (concentration: 0.1mM)	NP40-soluble protein abundance (concentration: 0.5mM)	NP40-soluble protein abundance (concentration: 1mM)	NP40-soluble protein abundance (concentration: 2mM)	NP40-soluble protein abundance (concentration: 4mM)	NP40-soluble protein abundance (concentration: 6mM)	NP40-soluble protein abundance (concentration: 8mM)	NP40-soluble protein abundance (concentration: 10mM)
UniProt Q99828|Q99828-2	0.956 ± 0.08	0.981 ± 0.11	1.02 ± 0.081	1.02 ± 0.084	1.02 ± 0.092	1 ± 0.12	0.996 ± 0.11	0.911 ± 0.12
UniProt Q9Y2C4|Q9Y2C4-3|Q9Y2C4-4	1.2 ± 0.083	1.12 ± 0.049	1.11 ± 0.083	1.14 ± 0.088	1.08 ± 0.033	1.07 ± 0.081	1.01 ± 0.034	1.03 ± 0.044
UniProt Q99707|Q99707-2	0.997 ± 0.019	1.01 ± 0.062	0.987 ± 0.015	1.01 ± 0.033	0.973 ± 0.022	0.965 ± 0.0072	0.928 ± 0.023	0.927 ± 0.029
UniProt Q9BVP2|Q9BVP2-2	1.31 ± 0.073	1.3 ± 0.094	1.34 ± 0.11	1.51 ± 0.19	1.68 ± 0.17	1.73 ± 0.13	1.77 ± 0.2	1.88 ± 0.072
UniProt Q9Y3D0	0.836 ± 0.067	0.869 ± 0.033	1.02 ± 0.042	1.04 ± 0.049	0.987 ± 0.043	1.04 ± 0.013	1.04 ± 0.089	1.09 ± 0.17
UniProt Q9Y3L3|Q9Y3L3-2	0.998 ± 0.025	1 ± 0.045	0.994 ± 0.018	0.988 ± 0.099	0.981 ± 0.04	0.991 ± 0.052	0.958 ± 0.019	1.01 ± 0.034
UniProt Q9NY12|Q9NY12-2	1.04 ± 0.097	1.06 ± 0.12	1.17 ± 0.2	1.34 ± 0.15	1.51 ± 0.24	1.72 ± 0.19	1.9 ± 0.27	2.35 ± 0.49
UniProt Q9NR28|Q9NR28-2	0.964 ± 0.011	0.957 ± 0.055	0.972 ± 0.041	0.963 ± 0.075	0.976 ± 0.059	0.96 ± 0.068	0.94 ± 0.033	1.01 ± 0.035
XRN2 (UniProt Q9H0D6)	0.993 ± 0.025	0.995 ± 0.027	0.974 ± 0.017	0.977 ± 0.027	0.985 ± 0.018	0.986 ± 0.027	1 ± 0.039	0.982 ± 0.028
UniProt Q9C0B5|Q9C0B5-2	1.02 ± 0.049	0.949 ± 0.024	0.96 ± 0.018	0.938 ± 0.012	0.903 ± 0.018	0.909 ± 0.019	1.02 ± 0.03	0.997 ± 0.029
RNF181 (UniProt Q9P0P0)	0.961 ± 0.027	0.925 ± 0.028	1.05 ± 0.077	1.03 ± 0.045	1.01 ± 0.013	1.02 ± 0.05	1.04 ± 0.1	1.09 ± 0.075
UniProt Q92804|Q92804-2	0.976 ± 0.03	1.048 ± 0.0095	1.18 ± 0.09	1.35 ± 0.14	1.56 ± 0.22	1.73 ± 0.28	2.08 ± 0.35	2.59 ± 0.54
JARID2 (UniProt Q92833)	0.971 ± 0.078	1.07 ± 0.11	1.09 ± 0.088	1.08 ± 0.087	1.05 ± 0.04	1.05 ± 0.088	1.18 ± 0.04	1.15 ± 0.026
MED10 (UniProt Q9BTT4)	1.01 ± 0.2	1.03 ± 0.098	0.973 ± 0.028	1.07 ± 0.11	0.95 ± 0.094	1.08 ± 0.05	0.968 ± 0.092	1.07 ± 0.038
UniProt Q9Y2X0-2|Q9Y2X0-3|Q9Y2X0	1.09 ± 0.2	1.07 ± 0.21	1.04 ± 0.17	1.16 ± 0.28	1.08 ± 0.21	1.11 ± 0.16	1.12 ± 0.18	1.04 ± 0.19
CCDC124 (UniProt Q96CT7)	1.01 ± 0.047	0.984 ± 0.019	1.12 ± 0.063	1.17 ± 0.067	1.41 ± 0.17	1.57 ± 0.22	1.61 ± 0.22	2.24 ± 0.18
UniProt Q9P287|Q9P287-2	1.03 ± 0.026	0.973 ± 0.032	0.971 ± 0.066	0.953 ± 0.059	0.99 ± 0.083	0.913 ± 0.069	0.943 ± 0.058	0.946 ± 0.075
SF3B5 (UniProt Q9BWJ5)	1.1 ± 0.16	1.11 ± 0.16	1.17 ± 0.23	1.27 ± 0.2	1.25 ± 0.21	1.33 ± 0.15	1.31 ± 0.19	1.38 ± 0.22
UniProt Q9NZM5	0.985 ± 0.053	0.939 ± 0.14	1.04 ± 0.083	1.03 ± 0.17	1.05 ± 0.16	1.07 ± 0.21	1.18 ± 0.17	1.13 ± 0.093
UniProt Q9Y333	0.946 ± 0.08	0.98 ± 0.11	0.973 ± 0.091	0.939 ± 0.1	0.887 ± 0.12	0.989 ± 0.13	0.962 ± 0.089	0.963 ± 0.059
UniProt Q96FJ2	0.875 ± 0.063	0.83 ± 0.033	1.07 ± 0.12	1.06 ± 0.081	1.18 ± 0.1	1.03 ± 0.11	1.05 ± 0.087	1.18 ± 0.17
UniProt Q96LT9|Q96LT9-2	1.26 ± 0.038	1.16 ± 0.16	1.42 ± 0.12	1.49 ± 0.3	1.61 ± 0.28	1.6 ± 0.35	1.72 ± 0.51	1.8 ± 0.54
UniProt Q969H8	0.971 ± 0.023	0.949 ± 0.034	0.884 ± 0.026	0.85 ± 0.019	0.834 ± 0.05	0.853 ± 0.057	0.8 ± 0.046	0.764 ± 0.085
UniProt Q96L91|Q96L91-2|Q96L91-3|Q96L91-5	1.03 ± 0.021	1.06 ± 0.04	1.12 ± 0.03	1.18 ± 0.061	1.24 ± 0.13	1.26 ± 0.14	1.32 ± 0.22	1.34 ± 0.23
NHP2 (UniProt Q9NX24)	0.959 ± 0.056	0.942 ± 0.054	1.02 ± 0.069	1.09 ± 0.067	1.2 ± 0.096	1.39 ± 0.16	1.45 ± 0.16	1.75 ± 0.35
FBXO28 (UniProt Q9NVF7)	1.09 ± 0.028	1.08 ± 0.13	1.28 ± 0.18	1.31 ± 0.099	1.39 ± 0.12	1.47 ± 0.12	1.42 ± 0.28	1.61 ± 0.25
UniProt Q969P0|Q969P0-3	1.02 ± 0.066	1 ± 0.048	0.961 ± 0.07	0.956 ± 0.058	0.932 ± 0.069	0.932 ± 0.049	0.953 ± 0.053	0.919 ± 0.077
CORO2A (UniProt Q92828)	1.08 ± 0.12	1.09 ± 0.11	1.11 ± 0.049	1.19 ± 0.047	1.31 ± 0.056	1.42 ± 0.075	1.42 ± 0.1	1.42 ± 0.058

Reference: the supplement of paper PMC6411743
